Hits are enriched below; roughly 17% of the tested compounds scored in any of these assays.
TDP1 inh: blocks human tyrosyl-DNA phosphodiesterase 1; Q9NUW8; recombinant TDP1, AlphaScreen DNA substrate cleavage; Potency, µM (top dose mostly 130 µM), for the others: at the top dose activity change, negative = inhibition, most hits filed as inhibitors; hit rate 0.28% among 350,000; AID 485290; note: % is set by controls: 0 for no effect and ±100 for the full control effect; nearly all actives have a fitted effect of over 40% in size
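E. coli-derived human Tdp1, 1 nM final. Cpd preinc 15 min RT; substrate 15 nM final, 5 min RT; AS bead mix 10 ug/ml final, 10 min RT. Signal loss = tyrosine-FITC cleavage. No-enzyme wells = max signal.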
DT40 TDP1 CPT: DT40-hTDP1 cell growth loss with CPT; chicken DT40 Tdp1-/-;hTDP1 cells + 20 nM CPT, ATP luminescence, 48 h; Potency, µM (top dose mostly 46.2 µM), for the others: at the highest dose activity change, negative = growth inhibition, hits mostly inhibitors; hit rate 12% among 420,000; note: % is set by controls: 0 for no effect and ±100 for the full control effect; nearly all actives have a fitted effect of over 55% in size
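Chicken DT40 Tdp1-/- cells complemented with human TDP1, 400 cells/well, exposed to compounds plus 20 nM camptothecin for at least 48 h at 37 C; viability read as ATP content by CellTiter-Glo luminescence.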
ClpP mod: qHTS Assay for Activators of ClpP. purified B. subtilis ClpP, FRET peptide cleavage, 20 min. Potency, µM (highest dose often 57.5 µM), for the others: top-dose activity change, negative = active. AID 651965, 2013. ATP-dependent Clp protease proteolytic subunit (Bacillus subtilis (strain 168)), P80244. hit rate 1.9% among 340,000; active = well fitted falling curve with a large enough effect; inconclusive = small, poorly fitted or top-dose-only effect; inactive = no such curve, though single readings can be large or run the other way; note: the source files actives as falling curves though it sought activators and does not explain the sign; nearly all actives have a fitted effect of over 65% in size
Target sequence (P80244 whole entry, looked up): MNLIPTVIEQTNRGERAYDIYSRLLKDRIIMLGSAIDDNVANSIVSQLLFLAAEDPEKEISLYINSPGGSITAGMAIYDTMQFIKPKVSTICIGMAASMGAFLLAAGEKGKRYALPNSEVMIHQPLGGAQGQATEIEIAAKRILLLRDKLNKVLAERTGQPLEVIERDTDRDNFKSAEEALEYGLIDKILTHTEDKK
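Buffer: 100 mM Tris/HCl pH8, 100 mM KCl, 0.05% low protease BSA, 2.5% glycerol, 0.01% Tween-20. ClpP 10 microg/mL final; 20 min RT; delta FRET normalized to ADEP and DMSO controls.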
DT40 TDP1 no CPT: qHTS for Inhibitors of human tyrosyl-DNA phosphodiesterase 1 (TDP1): qHTS in cells in absence of CPT; DT40 Tdp1-/- hTDP1 cells, no CPT, ATP luminescence, 48 h; Potency, µM (titrated, usually from 46.2 µM), without a hit: at the top dose activity change, negative = growth inhibition, hits mostly inhibitors; hit rate 15% among 420,000; note: % is set by controls: 0 for no effect and ±100 for the full control effect; nearly all actives have a fitted effect of over 55% in size
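Compound effects on proliferation are scored in DT40 Tdp1-/-;hTDP1 cells in the absence of CPT. ATP levels (CellTiter-Glo luminescence) are recorded after a ≥48 hr, 37 °C incubation.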
* hit, by the source's call; [ ] = remark or other dose. Unless noted, calls come from the whole dose curve; as a rule, active = well fitted curve in the direction sought with a large enough effect; inconclusive = small, poorly fitted or top-dose-only effect, or another doubt; inactive = no such curve, though single readings can be large; an effect the other way counts as inactive or inconclusive. Potency is the fitted concentration of half-maximal effect.

CC(=O)c1cccc(NC(=O)c2nc(-c3ccccc3)n(-c3ccccc3C)n2)c1 was read as TDP1 inh 9%, DT40 TDP1 CPT 26µM*, ClpP mod -2% and DT40 TDP1 no CPT 21µM*.
`Cc1ncc(CN2CCCCC2C(=O)Nc2ccc(Oc3ccccc3)nc2)cn1` (stereo not given) gave TDP1 inh 2%, DT40 TDP1 CPT 6%, ClpP mod -1% and DT40 TDP1 no CPT -15%.
`O=C(NC1CCCC1)C(c1ccccc1)n1c(Cc2cc(F)cc(F)c2)nc2ccccc21` (stereo not given) gave DT40 TDP1 CPT 18µM*, ClpP mod -2% and DT40 TDP1 no CPT inconclusive.
`CCOc1ccc(CNC(=O)C2CCCN(c3nn4cc(-c5ccc(OC)cc5)nc4s3)C2)cc1` (stereo not given) gave TDP1 inh 9%, DT40 TDP1 CPT 16µM*, ClpP mod -1% and DT40 TDP1 no CPT 18µM*.
Screening O=C(Nc1ncccc1O)c1ccc(NS(=O)(=O)c2ccc3[nH]c(=O)[nH]c3c2)cc1 returned TDP1 inh -17%, DT40 TDP1 CPT inconclusive, ClpP mod -6% and DT40 TDP1 no CPT inconclusive.
`CC/C(C)=N\N=C\c1c(O)n(CC)c2cc(C3=NNC(=O)CC3)ccc12` gave TDP1 inh 12%[56.1 µM], DT40 TDP1 CPT 10µM*, ClpP mod -7% and DT40 TDP1 no CPT 6.5µM*.
`COc1ccc(-c2csc(NC(=O)c3ccccc3C(=O)O)n2)cc1` gave TDP1 inh 3%, DT40 TDP1 CPT 0%, ClpP mod 1% and DT40 TDP1 no CPT 3%.
For Cc1c(Cl)cccc1NC(=O)C(=O)NCCc1csc(-c2cccc(F)c2)n1 the results were TDP1 inh 5%, DT40 TDP1 CPT -9%, ClpP mod -23% and DT40 TDP1 no CPT -20%.
For COc1cc(/C=N/NC(=O)Cn2cnc3c2c(=O)n(C)c(=O)n3C)cc(OC)c1OC the results were TDP1 inh 1%, DT40 TDP1 CPT 23%, ClpP mod 2% and DT40 TDP1 no CPT -3%.
For COc1cc(OC)c(/C=C/c2ccc3ccccc3[n+]2C)c(OC)c1 the results were DT40 TDP1 CPT 0.1µM*, ClpP mod 0% and DT40 TDP1 no CPT 0.1µM*.
CCC(C)Cn1c(COc2ccc(OC)cc2)nc2ccccc21 (stereo not given) was read as TDP1 inh 5%, DT40 TDP1 CPT inconclusive, ClpP mod -3% and DT40 TDP1 no CPT inconclusive.
Screening Cc1cc(C)n(-c2ccc(C(=O)N3CCc4c(cnc(C)c4CNC(=O)c4ccccc4F)C3)cc2)n1 returned DT40 TDP1 CPT -7%[9.04 µM] and DT40 TDP1 no CPT -10%.
For Cc1ccccc1C(=O)N1CCC2CC1c1cc(Cl)ccc12 (stereo not given) the results were DT40 TDP1 CPT -24%, ClpP mod -1% and DT40 TDP1 no CPT inconclusive.
`Cc1ccccc1OCCNc1cc(N2CC(C)NC(C)C2)ccc1[N+](=O)[O-]` (stereo not given) gave TDP1 inh 7%, DT40 TDP1 CPT 15µM*, ClpP mod 0% and DT40 TDP1 no CPT inconclusive.
COc1ccc(C(=O)N2CCC3(CC2)NCCc2[nH]cnc23)cc1 was read as TDP1 inh 1%, DT40 TDP1 CPT -2%, ClpP mod -5% and DT40 TDP1 no CPT -24%.
COc1cnc(-c2ccccn2)nc1Sc1c(Cl)cccc1Cl was read as TDP1 inh 3%, DT40 TDP1 CPT 0.65µM*, ClpP mod -1% and DT40 TDP1 no CPT 0.92µM*.
Cc1ccc(S(=O)(=O)c2cnc(SC(C)C(=O)Nc3ccccc3)[nH]c2=O)cc1 (stereo not given) was read as TDP1 inh 1% and ClpP mod -1%.
`CCOc1ccc(-c2cccc(NS(=O)(=O)c3ccccc3C(F)(F)F)c2)nn1` gave TDP1 inh 4%, DT40 TDP1 CPT inconclusive, ClpP mod 2% and DT40 TDP1 no CPT 26µM*.
Screening Cc1c(C)n(CC(O)CN2CCOCC2)c2ccccc12 (stereo not given) returned TDP1 inh -2%, DT40 TDP1 CPT -5%, ClpP mod -16% and DT40 TDP1 no CPT -11%.
Screening O=C(CN1CCN(c2ccccc2)CC1)c1ccc2cc[nH]c2c1 returned TDP1 inh 7%, DT40 TDP1 CPT inconclusive, ClpP mod inconclusive and DT40 TDP1 no CPT inconclusive.
CCOC(=O)N1CCN(C(=O)C[C@@H]2C[C@@]3(C(=O)OC)CCCCC=C3N(Cc3cccc4ccccc34)C2=O)CC1 was read as DT40 TDP1 CPT inconclusive, ClpP mod -2% and DT40 TDP1 no CPT 21µM*.
Screening Cc1cccn2c(Nc3ccccc3)c(-c3ccccn3)nc12 returned TDP1 inh 5%, DT40 TDP1 CPT 18µM* and DT40 TDP1 no CPT 21µM*.
For COc1ncc2nc(-c3cc(F)cc(F)c3)c(=O)n(CCC#N)c2n1 the results were DT40 TDP1 CPT -1% and DT40 TDP1 no CPT -24%.
COc1cc2ccccc2cc1C(=O)OCC(=O)c1c(N)n(C)c(=O)n(C)c1=O was read as TDP1 inh 0%[56.1 µM], DT40 TDP1 CPT -4%, ClpP mod 32µM* and DT40 TDP1 no CPT inconclusive.
`Cn1c(=NC(=O)CCl)sc2ccccc21` gave TDP1 inh 0%, DT40 TDP1 CPT 2.6µM*, ClpP mod inconclusive and DT40 TDP1 no CPT 4.1µM*.
For CCOC(=O)C1CCCN(C(=O)Cn2ncc3c(C)n(Cc4ccc(Cl)cc4)c(C)c3c2=O)C1 (stereo not given) the results were TDP1 inh 3%, DT40 TDP1 CPT 8.2µM*, ClpP mod -5% and DT40 TDP1 no CPT 8.2µM*.
`Cc1ccc(C2CC(c3ccccc3)=NN2C(=S)Nc2ccccc2)o1` (stereo not given) gave TDP1 inh -8%, DT40 TDP1 CPT 3.3µM*, ClpP mod 1% and DT40 TDP1 no CPT 5.8µM*.
`CC(C)C[C@@H](/C=C/S(C)(=O)=O)NC(=O)[C@H](CC(C)C)NC(=O)[C@H](CC(C)C)NC(=O)OCc1ccccc1` gave TDP1 inh 6%.
For CCN(CC)C(=O)CSc1nc2cc3c(cc2c(=O)n1CCCC(=O)NCCc1ccc(OC)c(OC)c1)OCO3 the results were TDP1 inh 5%, DT40 TDP1 CPT inconclusive and DT40 TDP1 no CPT 18µM*.
C=CCNC(=S)NNc1nc(Nc2ccccc2)nc(N2CCCCC2)n1 was read as TDP1 inh 9%, DT40 TDP1 CPT 15µM* and DT40 TDP1 no CPT 8.2µM*.

Screens from PubChem.
